Assay outcomes: PubChem, several laboratories
Rce1 inh – yeast Rce1p protease inhibitors, primary screen, biochemical, fluorescence, cell-free homogeneous | yeast membranes, quenched prenylated peptide cleavage fluorescence | calls only | 290,000 compounds, 0.27% hits;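 active = fall in fluorescence gain of 50% or more versus controls, with final raw signal at or below 3038400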
Target sequence (Q03530 whole entry, looked up): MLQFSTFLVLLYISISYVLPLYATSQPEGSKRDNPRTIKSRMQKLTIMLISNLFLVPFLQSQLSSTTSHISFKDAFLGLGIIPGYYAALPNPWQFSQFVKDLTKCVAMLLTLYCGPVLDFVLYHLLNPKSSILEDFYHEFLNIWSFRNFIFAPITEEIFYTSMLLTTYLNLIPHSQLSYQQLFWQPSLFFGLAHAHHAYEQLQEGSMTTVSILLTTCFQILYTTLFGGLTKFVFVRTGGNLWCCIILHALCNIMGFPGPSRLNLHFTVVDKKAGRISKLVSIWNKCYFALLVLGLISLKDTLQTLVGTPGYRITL
TIM10 inh – growth inhibitors of isogenic TIM10 control yeast, primary screen, counter-screen for tim10-1 yeast inhibitor project, luminescence, uHTS; S. cerevisiae TIM10 strain growth, BacTiter-Glo luminescence, 24 h; inhibition, % at 10 µM; 330,000 compounds, 1.4% hits; AID 463195, 2010;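 active = inhibition of 40% or more at the single tested concentration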;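 note: wild-type TIM10 isogenic control strain grown at permissive 25 °C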
tim10-1 inh – growth inhibitors of tim10-1 mutant yeast, primary screen, luminescence, uHTS | S. cerevisiae tim10-1 ts strain growth, BacTiter-Glo, 24 h | inhibition, % at 20 µM | 330,000 compounds, 2.2% hits | AID 463190, 2010;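 active = inhibition of at least 40%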;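 note: mutant grown at 25 °C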
PfHsp90 set2 – growth inhibition of PfHsp90-expressing yeast, primary screen, antimalarial PfHsp90 inhibitor project, S. cerevisiae, BacTiter-Glo luminescence, single point, set 2. BacTiter-Glo ATP, 48 h; yeast lacking PDR1 and PDR3 efflux regulators. inhibition, % at 9.4 µM. 310,000 compounds, 0.32% hits. AID 504621, 2011;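 active = every replicate shows inhibition above about 80%, whatever the replicate mean, limit read from the data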
tim23-1 inh – growth inhibitors of tim23-1 mutant yeast, primary screen, luminescence, uHTS; AID 463212, 2010; 330,000 compounds, 1.3% hits; inhibition, % at 20 µM; S. cerevisiae tim23-1 growth, BacTiter-Glo luminescence, 24 h;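 active = growth inhibition of the mutant yeast at or above 50%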;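 note: temperature-sensitive mutant grown at 25 °C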
tim10-1 conf – growth inhibitors of tim10-1 mutant yeast, confirmation, single concentration, luminescence, S. cerevisiae. shares compounds with tim10-1 inh. S. cerevisiae tim10-1 ts strain growth, BacTiter-Glo, 24 h. inhibition, % at 20 µM. 7,400 compounds, 56% hits. AID 463213, 2010;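 active = inhibition of yeast growth at or above a set limit in either of two repeat tests at 20 µM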;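 note: tim10-1 mutant grown at permissive 25 °C to find synthetic lethal compounds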
Large screens that a line does not name were inactive (follow-up assays come after a bar, where shown). Rows were chosen to be rich in hits. Some 3.7% of all compounds tested hit in one or more screens of this group.

O=C(OCc1ccccc1F)c1cc2ccccc2cc1O	none
N#Cc1nc(-c2ccccc2Cl)oc1NCc1ccco1	tim10-1 inh 40.3 | tim10-1 conf inactive
CCNC(=S)N/N=C/c1ccc(OCCOc2ccccc2C)cc1	none
COCCN1Cc2cccc(C(=O)Nc3ccc4c(c3)OCCO4)c2C1=O	tim10-1 inh 45.5 | tim10-1 conf inactive
O=C1NC(=NCc2ccccc2)S/C1=C/c1ccc(O)cc1	none
FC(F)(F)c1ccc(Cl)c(NC(=S)NC2CC2)c1	none
COc1cc(C(=O)NC(=S)Nc2ccccc2N2CCCC2)cc(OC)c1OC	tim10-1 inh 51 | tim10-1 conf inactive
Cc1coc2cc3oc(=O)c4c(c3cc12)CCCC4	none
Cc1ccc(-c2ccc(=O)n(CC(=O)N3CCN(c4cc(Cl)ccc4C)CC3)n2)cc1	tim10-1 inh 43 (no result: PfHsp90 set2) | tim10-1 conf inactive
Cc1ccc(CS(=O)(=O)c2ccc(C(=O)N3CCN(c4ccccn4)CC3)cc2[N+](=O)[O-])cc1	tim10-1 inh 47 (no result: PfHsp90 set2) | tim10-1 conf inactive
CC(=O)CCc1oc2ccc(C)cc2c1-c1ccc(C)o1	tim10-1 inh 46 (no result: PfHsp90 set2) | tim10-1 conf 58
COc1ccc(NC(=O)c2cc(-c3ccccc3Cl)on2)cc1	none
O=C(O)CNC(=O)c1ccc(NC(=O)/C(=C/c2ccccc2)NC(=O)c2ccccc2)cc1	none
COc1ccc(N2CCC(CNC(=O)Nc3cccc(OC)c3)C2)cc1 (configuration not stated)	tim10-1 inh 46 (no result: PfHsp90 set2) | tim10-1 conf 40
O=C(NCc1ccc(F)cc1)c1ccc(N2CCc3ccccc32)c([N+](=O)[O-])c1	tim10-1 inh 42 | tim10-1 conf inactive
Cc1ccccc1-n1c(SCC(=O)Nc2ccccc2Cl)nc2n[nH]c(C)c2c1=N	tim10-1 inh 42 | tim10-1 conf inactive
Cc1cc(=O)oc2cc(OCc3ccc(C(=O)N4CCN(c5ccccc5)CC4)cc3)ccc12	tim10-1 inh 43 | tim10-1 conf inactive
Cc1ccc(OCC(=O)N(C)CC(=O)N(CC(C)C)c2c(N)n(CC(C)C)c(=O)[nH]c2=O)c(C)c1	none
O=[N+]([O-])/C(C(Cl)=C(Cl)Cl)=C(\Sc1ccccc1)N1CCCCC1	tim10-1 inh 43.5 | tim10-1 conf 35.0
COC(=O)c1cnc(N2CCOCC2)nc1C(F)(F)F	none
Cc1ccc(Sc2ncnc3onc(C)c23)cc1	tim10-1 inh 41 (no result: PfHsp90 set2) | tim10-1 conf inactive
C/C(CC(=O)Nc1ccc(Cl)c(C(F)(F)F)c1)=N\NC(=O)c1cccc(O)c1	none
O=C(Oc1ccc2ccc(=O)oc2c1)c1ccco1	tim10-1 inh 45.8 | tim10-1 conf inactive
O=C(/C=C/c1ccccc1[N+](=O)[O-])NCCN1C(=O)S/C(=C\c2ccc(F)cc2)C1=O	none (no result: PfHsp90 set2)
O=C(Nc1cccc(Cl)c1)N1N=CCC1c1ccccc1 (configuration not stated)	tim10-1 inh 48 (no result: PfHsp90 set2) | tim10-1 conf 47
C/C(=N\NC(=O)c1cc2ccccc2cc1O)c1ccccn1	tim10-1 inh 60, PfHsp90 set2 92 | tim10-1 conf inactive
COC(=O)C1=C(C(=O)OC)[C@@H]2N(Cc3ccccc3)c3ccccc3[C@@]23C[C@@H](C(=O)OC)N(C(=O)c2cccs2)C3=N1	tim10-1 inh 42 | tim10-1 conf inactive
CC(C)(C)OC(=O)CNC(=O)c1[nH]cnc1C(=O)NCCCCCNC(=O)OC(C)(C)C	none
CCOC(=O)c1c(C)[nH]c(C)c1S(=O)(=O)N(C)CC(=O)NCc1ccc(C)cc1	none
Cc1sc2ncnc(N3CCC(C(=O)Nc4nc(-c5cccs5)cs4)CC3)c2c1C	none (no result: PfHsp90 set2)
CC(C)(C)c1ccc(OCC(=O)O/N=C(\N)c2ccncc2)cc1	none
S=C(NCCc1ccc(Cl)cc1)NC1CCCCC1	none (no result: PfHsp90 set2)
CCC1(C)Cc2nc3sc(C(=O)O)c(N)c3cc2CO1 (configuration not stated)	none
CC(C)CCNC(=O)NC(=O)COC(=O)/C=C/c1cccc([N+](=O)[O-])c1	tim10-1 inh 42 | tim10-1 conf inactive
COc1ccc(NC(=O)CSc2cccc3cccnc23)c(OC)c1	none
Cc1cc(C(=O)COc2cccnc2[N+](=O)[O-])c(C)n1Cc1cccs1	none
O=C(COC(=O)CC1CCCC1)Nc1cccc(F)c1	none (no result: Rce1 inh, PfHsp90 set2)
Cn1cc(SCC(=O)Nc2ccc3c(c2)OCO3)c2ccccc21	none
Cc1c(C(=O)Nc2ccccc2-c2ccccc2)cccc1[N+](=O)[O-]	tim10-1 inh 42 | tim10-1 conf inactive
